# Data taken from PubChem BioAssay (Tox21).
# Several values for one entry are separate records, joined by “and”; a condition that tells them apart may be missing. Equal values may be shown once. Records with an inconclusive call do not appear. A call without a number means that no potency is given here. More than one record can exist for a structure, and the calls need not agree. Activity calls are given as the source filed them. Unless noted, calls come from the whole dose curve; as a rule, active = well fitted curve in the direction sought with a large enough effect in the repeat runs; inconclusive = weak or mixed curves; inactive = no such curve, though single readings can be large; an effect the other way counts as inactive or inconclusive.
# Tests used:
# [1] = qHTS assay to identify small molecule agonists of the peroxisome proliferator-activated receptor delta (PPARd) signaling pathway - cell viability counter screen (AID 743211); note: nearly all actives have a fitted effect of over 55% in size; note: potency is the fitted concentration of half-maximal effect
# Outline: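 In the same wells used for beta-lactamase reporter measurement, cytotoxicity is scored by CellTiter-Glo. HEK293H PPARd-bla cells receive compound for 17 h at 37C following a 5 h settling period.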
# [2] = molecular target: Peroxisome proliferator-activated receptor delta (Homo sapiens) (UniProt Q03181); assay: qHTS assay to identify small molecule agonists of the peroxisome proliferator-activated receptor delta (PPARd) signaling pathway (AID 743212; calls by dose curve)
# Sequence of Peroxisome proliferator-activated receptor delta (Homo sapiens) (Q03181 whole entry, looked up): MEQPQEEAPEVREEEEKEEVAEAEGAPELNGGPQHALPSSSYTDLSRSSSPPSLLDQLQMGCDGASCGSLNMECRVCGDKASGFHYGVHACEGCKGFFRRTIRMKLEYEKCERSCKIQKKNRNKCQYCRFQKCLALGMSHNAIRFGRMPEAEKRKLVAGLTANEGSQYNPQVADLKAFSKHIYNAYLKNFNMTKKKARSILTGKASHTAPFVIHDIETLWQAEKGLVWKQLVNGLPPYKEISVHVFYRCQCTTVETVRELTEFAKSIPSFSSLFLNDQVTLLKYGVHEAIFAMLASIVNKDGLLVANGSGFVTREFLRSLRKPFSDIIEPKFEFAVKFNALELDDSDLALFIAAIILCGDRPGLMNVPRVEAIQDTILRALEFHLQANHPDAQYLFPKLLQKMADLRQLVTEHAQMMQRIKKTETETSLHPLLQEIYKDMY
# Outline: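 Read-out: beta-lactamase FRET fluorescence after 2 h room-temperature incubation with LiveBLAzer B/G substrate. Cells were HEK293H carrying a UAS-bla reporter for PPARd, treated at 37 C with DMSO-dissolved compounds.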
# [3] = qHTS assay to identify small molecule antagonists of the peroxisome proliferator-activated receptor delta (PPARd) signaling pathway - cell viability counter screen (AID 743213); note: nearly all actives have a fitted effect of over 50% in size; note: potency is the fitted concentration of half-maximal effect
# Outline: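 Luminescence from CellTiter-Glo, added after the bla read and incubated 30 min at room temperature, gives viability of HEK293H PPARd-bla cells exposed to compounds for 17 h at 37 C with 300 nM L165041.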
# [4] = molecular target: Peroxisome proliferator-activated receptor delta (Homo sapiens) (UniProt Q03181); assay: qHTS assay to identify small molecule antagonists of the peroxisome proliferator-activated receptor delta (PPARd) signaling pathway (AID 743215; active = well fitted inhibition curve with a large enough effect in the signal ratio in the repeat runs, not every such curve was filed as active; the % refers to the signal ratio;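 note: cells stimulated with agonist L165041 at 300 nM final during compound exposure; series mostly up to about 62 µM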)
# Outline: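 Screen format: qHTS, antagonist mode. HEK293H PPARd-bla cells received compound and 300 nM L165041 (final), 17 h, 37 C. Beta-lactamase detected via FRET substrate fluorescence, 2 h, room temperature.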
# [5] = qHTS assay to identify small molecule agonists of the farnesoid-X-receptor (FXR) signaling pathway - cell viability counter screen (AID 743218); note: nearly all actives have a fitted effect of over 45% in size; note: potency is the fitted concentration of half-maximal effect
# Outline: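 Same-well cytotoxicity check on FXR-UAS-bla HEK 293T cells: 5 h attachment, 16 h compound at 37 C, CellTiter-Glo luminescence read at room temperature after 30 min.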
# [6] = molecular target: Bile acid receptor (Homo sapiens) (UniProt Q96RI1); assay: qHTS assay to identify small molecule agonists of the farnesoid-X-receptor (FXR) signaling pathway (AID 743220; active = well fitted activation curve with a large enough effect in the signal ratio in the repeat runs, not every such curve was filed as active; the % refers to the signal ratio)
# Sequence of Bile acid receptor (Homo sapiens) (Q96RI1 whole entry, looked up): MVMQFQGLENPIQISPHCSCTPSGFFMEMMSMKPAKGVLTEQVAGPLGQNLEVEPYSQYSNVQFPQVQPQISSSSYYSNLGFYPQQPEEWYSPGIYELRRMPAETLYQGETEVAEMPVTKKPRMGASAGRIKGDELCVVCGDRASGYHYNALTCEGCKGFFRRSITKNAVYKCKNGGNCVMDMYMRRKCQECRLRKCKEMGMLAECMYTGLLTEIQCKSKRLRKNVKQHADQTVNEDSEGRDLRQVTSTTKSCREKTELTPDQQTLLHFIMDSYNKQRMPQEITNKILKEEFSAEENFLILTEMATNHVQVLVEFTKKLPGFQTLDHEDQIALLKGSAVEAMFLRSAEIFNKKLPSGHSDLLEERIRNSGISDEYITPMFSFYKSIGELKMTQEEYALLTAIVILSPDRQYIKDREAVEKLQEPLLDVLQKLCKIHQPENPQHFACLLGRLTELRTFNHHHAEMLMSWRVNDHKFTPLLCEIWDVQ
# Outline: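 FXR-UAS-bla HEK 293T cells carrying a UAS-driven beta-lactamase reporter were plated for 5 h at 37C/5% CO2, then exposed to DMSO-dissolved Tox21 10K compounds for 16 h at 37C. A LiveBLAzer B/G FRET substrate was loaded for 2 h at room temperature before fluorescence reading.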
# [7] = qHTS assay to identify small molecule antagonists of the farnesoid-X-receptor (FXR) signaling pathway - cell viability counter screen (AID 743221; active = well fitted cell-killing curve with a large enough effect in the repeat runs, not every such curve was filed as active; note: nearly all actives have a fitted effect of over 50% in size; note: potency is the fitted concentration of half-maximal effect)
# Outline: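 Here viability was scored by luminescence after CellTiter-Glo addition to wells already read for beta-lactamase. Prior treatment: compound plus CDCA (50 uM final), 16 h, 37 C, HEK 293T FXR-bla cells.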
# [8] = molecular target: Vitamin D3 receptor (Homo sapiens) (UniProt P11473); assay: qHTS assay to identify small molecule agonists of the vitamin D receptor (VDR) signaling pathway (AID 743222; calls by dose curve)
# Sequence of Vitamin D3 receptor (Homo sapiens) (P11473 whole entry, looked up): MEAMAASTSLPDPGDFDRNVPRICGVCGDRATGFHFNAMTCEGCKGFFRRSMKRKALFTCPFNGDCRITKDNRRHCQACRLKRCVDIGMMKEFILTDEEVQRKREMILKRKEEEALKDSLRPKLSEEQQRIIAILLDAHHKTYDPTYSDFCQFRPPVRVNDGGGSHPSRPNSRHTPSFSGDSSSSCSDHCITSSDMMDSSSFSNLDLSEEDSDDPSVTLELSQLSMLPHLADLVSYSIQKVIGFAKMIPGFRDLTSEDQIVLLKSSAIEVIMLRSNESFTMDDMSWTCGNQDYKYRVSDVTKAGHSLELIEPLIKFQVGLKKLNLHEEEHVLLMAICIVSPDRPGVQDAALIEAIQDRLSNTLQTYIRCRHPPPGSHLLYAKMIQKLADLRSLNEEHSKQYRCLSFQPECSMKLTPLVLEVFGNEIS
# Outline: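 Using LiveBLAzer B/G FRET detection, agonism was scored in VDR-bla cells exposed overnight (16 h, 37C) to DMSO-dissolved compounds; substrate incubation was 2 h at room temperature.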
# [9] = molecular target: Vitamin D3 receptor (Homo sapiens) (UniProt P11473); assay: qHTS assay to identify small molecule antagonists of the vitamin D receptor (VDR) signaling pathway (AID 743223; active = well fitted inhibition curve with a large enough effect in the signal ratio in the repeat runs, not every such curve was filed as active; the % refers to the signal ratio)
# Outline: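 Inhibition of agonist-driven VDR signalling is scored in VDR-bla cells: 3 nM final 1alpha,25-dihydroxyvitamin D3 plus compound, 16 h at 37C, then beta-lactamase detection by FRET substrate fluorescence after 2 h.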
# [10] = molecular target: Bile acid receptor (Homo sapiens) (UniProt Q96RI1); assay: qHTS assay to identify small molecule antagonists of the farnesoid-X-receptor (FXR) signaling pathway (AID 743217; active = well fitted inhibition curve with a large enough effect in the signal ratio in the repeat runs, not every such curve was filed as active; the % refers to the signal ratio)
# Outline: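 Quantitative HTS, beta-lactamase reporter format: FXR-UAS-bla HEK 293T cells co-treated 16 h at 37 °C with compounds and 50 uM final chenodeoxycholic acid, then read by B/G FRET fluorescence.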
SMILES,Potency [1],outcome [2],Potency [3],Potency [4],Potency [5],outcome [6],Potency [7],outcome [8],outcome [9],Potency [10]
CCCCC(CC)COC(=O)c1ccc(N(C)C)cc1 (stereo unspecified),inactive,inactive,inactive,inactive,inactive,inactive,inactive,inactive,inactive,
OCCO,inactive,inactive,inactive,inactive,inactive,inactive,,inactive,inactive,inactive
c1ccc2c(c1)c1cccc3ccc4cccc2c4c31,inactive,inactive,inactive,inactive,inactive,inactive,,inactive,inactive,inactive
COC(=O)C1=C(C)NC(C)=C(C(=O)OCCN(C)Cc2ccccc2)C1c1cccc([N+](=O)[O-])c1 (stereo unspecified),24.4 µM (active) and 26.6 µM (active),inactive,48.7 µM (active) and 26.6 µM (active),,24.4 µM (active) and 29.8 µM (active),,,,,
c1ccc2c(c1)Oc1ccccc1S2,inactive,inactive,inactive,inactive,inactive,,inactive,inactive,inactive,
O=c1oc(=O)c2cc3c(=O)oc(=O)c3cc12,inactive,inactive,inactive,inactive,,,inactive,inactive,inactive,
CC1=CC2C3CC(C=C3C)C2C1 (stereo unspecified),inactive,inactive,inactive,inactive,inactive,,inactive,inactive,,
C[C@]12CCC(=O)C=C1CC[C@@H]1[C@@H]2C(=O)C[C@@]2(C)[C@H]1CC[C@]2(O)C(=O)CO,inactive,inactive,49 µM (active) and inactive,,inactive,,inactive,,,
CN(C)CCC=C1c2ccccc2CCc2ccccc21,43.7 µM (active) and 38.9 µM (active) and 29.8 µM (active),inactive,24.5 µM (active),inactive,49 µM (active) and 19.5 µM (active),inactive,43.7 µM (active) and 29.8 µM (active),inactive,inactive,inactive
CC(=O)C1(C)CC2=C(CCCC2(C)C)CC1C (stereo unspecified),inactive,inactive,inactive,inactive,inactive,,inactive,inactive,inactive,
CCOC(=O)C(C#N)=C(c1ccccc1)c1ccccc1,inactive,inactive,inactive,inactive,inactive,inactive,,,,inactive
Cc1cc2nc3c(=O)[nH]c(=O)nc-3n(C[C@H](O)[C@H](O)[C@H](O)CO)c2cc1C,inactive,inactive,inactive,inactive,inactive,inactive,inactive,,,inactive
CCC(C)c1ccccc1O (stereo unspecified),inactive,inactive,inactive,inactive,inactive,,inactive,inactive,inactive,
Cc1c(C(N)=O)cc([N+](=O)[O-])cc1[N+](=O)[O-],inactive,inactive,inactive,inactive,inactive,,inactive,inactive,inactive,
COC(C)COC(C)COC(C)CO (stereo unspecified),inactive,inactive,inactive,inactive,inactive,inactive,inactive,inactive,inactive,inactive
O=[N+]([O-])c1ccc2c(c1)Cc1ccccc1-2,inactive,inactive,inactive,inactive,inactive,,,,,
CCCCC/C=C/C=C/C=O,inactive,inactive,inactive,inactive,inactive,inactive,inactive,inactive,,inactive
CN1C(C(=O)Nc2ccccn2)=C(O)c2ccccc2S1(=O)=O,inactive,inactive,inactive,inactive,inactive,inactive,inactive,inactive,inactive,inactive
CCOCCOCCO,inactive,inactive,inactive,inactive,inactive,,,,,
CNCCCC12CCC(c3ccccc31)c1ccccc12,17.4 µM (active) and 29.8 µM (active),inactive,9.77 µM (active) and 16.8 µM (active),,19.5 µM (active) and inactive,,,,inactive,
OC(CCl)CCl,inactive,inactive,inactive,inactive,inactive,,,inactive,inactive,
Cc1ncc[nH]1,inactive,inactive,inactive,inactive,inactive,inactive,inactive,inactive,inactive,inactive
COc1ccccc1/C=C/C=O,inactive,inactive,inactive,inactive,inactive,inactive,inactive,inactive,inactive,inactive
O=Cc1ccccc1O,inactive,inactive,inactive,inactive,inactive,,,inactive,inactive,
Cc1[nH]c(=O)c(C#N)cc1-c1ccncc1,inactive,inactive,inactive,inactive,inactive,,inactive,,,
O=C1c2cccc(O)c2C(=O)c2c(O)cccc21,inactive,inactive,,inactive,inactive,,inactive,inactive,inactive,inactive
O=C(c1ccccc1)c1ccc(O)cc1O,inactive,inactive,inactive,inactive,inactive,inactive,inactive,,,inactive

SMILES,Potency [1],outcome [2],Potency [3],Potency [4],Potency [5],outcome [6],Potency [7],outcome [8],outcome [9],Potency [10]
CC1=CCC(C(C)(C)O)CC1 (stereo unspecified),inactive,inactive,inactive,inactive,inactive,inactive,inactive,inactive,inactive,inactive
NNc1ccc(C(=O)O)cc1,inactive,inactive,inactive,inactive,inactive,,inactive,inactive,inactive,
CCC(C)OC(=O)c1ccc(O)cc1 (stereo unspecified),inactive,inactive,inactive,inactive,inactive,,inactive,inactive,inactive,
C=CC(C)(CCC=C(C)C)OC(C)=O (stereo unspecified),inactive,inactive,inactive,inactive,inactive,inactive,inactive,inactive,inactive,inactive
Cc1ccc(C)c(O)c1C,inactive,inactive,inactive,inactive,inactive,,inactive,inactive,inactive,
COc1ccc(C(=O)CC(=O)c2ccc(C(C)(C)C)cc2)cc1,inactive,inactive,inactive,inactive,inactive,inactive,inactive,inactive,inactive,
Nc1ccccc1N,inactive,inactive,inactive,inactive,,,,inactive,,
Cc1cccc([N+](=O)[O-])c1C,inactive,inactive,inactive,inactive,inactive,,,inactive,inactive,
Nc1ncnc2nc[nH]c12,inactive,inactive,inactive,inactive,inactive,inactive,inactive,inactive,inactive,inactive
c1cc(-c2ccncc2)ccn1,inactive,inactive,inactive,inactive,inactive,,inactive,inactive,inactive,
Nc1ccc(Cl)cc1Cl,inactive,inactive,inactive,inactive,inactive,inactive,inactive,,,inactive
CC(=O)c1ccccn1,inactive,inactive,inactive,inactive,inactive,inactive,,inactive,inactive,inactive
Oc1ccc(O)cc1,inactive,,inactive,inactive,inactive,,inactive,,,
Cn1cnc([N+](=O)[O-])c1Sc1ncnc2nc[nH]c12,inactive,,inactive,inactive,inactive,,inactive,,,
O=S(=O)(O)c1ccc(O)cc1,inactive,,inactive,inactive,inactive,,inactive,inactive,inactive,
O=C=Nc1ccc(Cc2ccc(N=C=O)cc2)cc1,inactive,,inactive,inactive,inactive,inactive,inactive,inactive,inactive,inactive
CN(C)CCN(Cc1cccs1)c1ccccn1,inactive,,inactive,inactive,inactive,,,inactive,inactive,
OC1CCCCCCCCCCC1,inactive,,inactive,inactive,inactive,,,,,
O=C1OC2(c3cc(Br)c(O)c(Br)c3Oc3c2cc(Br)c(O)c3Br)c2c(Cl)c(Cl)c(Cl)c(Cl)c21,inactive,,inactive,inactive,inactive,,inactive,,,
CCCCC(CC)COP(=O)(OCC(CC)CCCC)OCC(CC)CCCC (stereo unspecified),inactive,,inactive,inactive,inactive,inactive,inactive,inactive,inactive,inactive
COC(=O)c1ccccc1,inactive,,inactive,inactive,inactive,,,inactive,inactive,
Brc1cc(Oc2cc(Br)c(Br)c(Br)c2Br)c(Br)c(Br)c1Br,inactive,,55.2 µM (active) and inactive,inactive,inactive,,,,,
CCC(C)(O)CCCC(C)C (stereo unspecified),inactive,,inactive,inactive,inactive,inactive,inactive,,,inactive
CC(=O)O[C@]1(C(C)=O)CC[C@H]2[C@@H]3C=C(Cl)C4=CC(=O)[C@@H]5C[C@@H]5[C@]4(C)[C@H]3CC[C@@]21C,inactive,,inactive,inactive,inactive,,inactive,,inactive,
Cc1cccc(C(=O)O)c1,inactive,,inactive,inactive,inactive,,inactive,inactive,inactive,
CC(CCC(=O)O)(c1ccc(O)cc1)c1ccc(O)cc1,inactive,,inactive,inactive,inactive,inactive,inactive,inactive,inactive,inactive
